Assay outcomes: PubChem, Johns Hopkins Ion Channel Center
KCNQ2 enhance – potentiators of rat KCNQ2 potassium channel; Potassium voltage-gated channel subfamily KQT member 2 (Rattus norvegicus), O88943; CHO-K1 KCNQ2, FluxOR thallium flux fluorescence; hits give high values; B-score at 10 µM; hit rate 0.54% among 310,000; AID 2239, 2010;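 active = fluorescence ratio B-score at least 3 SD of library B-scores, with initial fluorescence B-score within 3 of them, cut at about 5.3 in these data; same plate scores as AID 2156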;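 also: B-score of peak minus minimum over baseline fluorescence ratio after K+ and Tl+ stimulus; positive B-score means potentiation of KCNQ2 with more thallium influx and brighter signal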
KCNQ2 inh – rat KCNQ2 potassium channel inhibitors, primary screen, cell-based, CHO-K1, FluxOR thallium flux, B-score; Potassium voltage-gated channel subfamily KQT member 2 (Rattus norvegicus), O88943; AID 2156, 2009; B-score at 10 µM; hit rate 1.1% among 310,000; 20 min; hits give low values;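 active = fluorescence ratio B-score at most minus 3 library SDs, with starting brightness B-score within 2 library SDs, cut at about -5.5 in these data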
Kir21 confirm – mouse Kir2.1 channel blockers, retest, confirmation, cell-based, FluxOR thallium flux, duplicate; shares compounds with KCNQ2 enhance; hit rate 41% among 2,300; Kir2.1-expressing cells, FluxOR thallium flux fluorescence; hits give low values; Tl flux remaining, % of negative control (hits give low values), % at 10 µM;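 active = Primary-screen hit whose thallium flux fell at least 3 control SD below untreated wells in both duplicates, with normal baseline fluorescence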
HEK293 ctr – alters thallium flux in parental HEK293 cells, Kir2.1 counter-screen. shares compounds with KCNQ2 enhance. FluxOR thallium flux fluorescence; 0% = unstimulated blank wells. FluxOR signal as % of negative control (100 = no effect), % at 10 µM. hit rate 19% among 2,300;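 active = dye signal at least 3 control SD above or below untreated wells in both duplicates, raw fluorescence within 3, either direction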;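 also: percent is based on the flux ratio of peak minus minimum fluorescence over baseline F0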
CHO-K1 Tl ctr – nonspecific thallium flux increase in parental CHO-K1, confirmation, counter-screen for KCNQ2 potentiator project, cell-based, FluxOR thallium flux, duplicate | shares compounds with KCNQ2 enhance | parental CHO-K1 cells, FluxOR thallium flux fluorescence; zero = vehicle mean+3SD, 100% = vehicle-minus-blank window | activity increase over 3SD of controls, % at 10 µM | hit rate 43% among 1,200 | AID 2282, 2010;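 active = signal rise of at least 3 SD above the untreated control mean, in both duplicate wells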;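 also: counter screen of KCNQ2 potentiator hits so any rise reflects channel-independent effects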
KCNQ1 pot spec – human KCNQ1 channel potentiation off-target, confirmation, selectivity assay for KCNQ2 potentiator project, cell-based, CHO, FluxOR thallium flux | shares compounds with KCNQ2 enhance | CHO KCNQ1 stable, FluxOR thallium flux fluorescence; beyond 3SD, as % of vehicle-control signal | activation over 3SD threshold, % at 10 µM | hit rate 28% among 1,200 | AID 2283, 2010;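 active = fluorescence ratio rise of at least 3 SD of vehicle wells above their mean, in both replicate wells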
Target sequence (P51787 whole entry, looked up): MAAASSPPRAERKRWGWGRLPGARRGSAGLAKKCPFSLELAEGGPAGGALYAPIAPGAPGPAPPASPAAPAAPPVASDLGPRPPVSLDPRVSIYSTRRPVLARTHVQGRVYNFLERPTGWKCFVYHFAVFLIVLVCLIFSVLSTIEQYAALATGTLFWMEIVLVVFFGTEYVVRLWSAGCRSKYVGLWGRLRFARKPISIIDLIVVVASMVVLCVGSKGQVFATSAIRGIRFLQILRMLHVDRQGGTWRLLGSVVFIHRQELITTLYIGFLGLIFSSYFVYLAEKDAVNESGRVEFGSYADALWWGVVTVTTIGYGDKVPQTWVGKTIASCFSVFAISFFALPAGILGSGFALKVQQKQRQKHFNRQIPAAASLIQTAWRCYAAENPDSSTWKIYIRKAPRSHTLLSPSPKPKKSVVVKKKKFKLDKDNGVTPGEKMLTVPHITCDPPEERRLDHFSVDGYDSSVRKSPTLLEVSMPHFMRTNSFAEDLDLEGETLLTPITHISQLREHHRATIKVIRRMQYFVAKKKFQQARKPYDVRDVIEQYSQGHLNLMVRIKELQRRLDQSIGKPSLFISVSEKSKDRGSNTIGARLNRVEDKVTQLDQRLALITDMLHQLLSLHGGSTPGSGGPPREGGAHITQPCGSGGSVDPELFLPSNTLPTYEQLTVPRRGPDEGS
KCNQ2 pot conf – rat KCNQ2 channel potentiators, confirmation, cell-based, CHO, FluxOR thallium flux, duplicate; shares compounds with KCNQ2 enhance; CHO-KCNQ2 cells, FluxOR thallium flux fluorescence; potentiation, less the hit threshold, % at 10 µM; hit rate 68% among 1,200; AID 2287, 2010;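 active = fluorescence ratio rising 3 SD or more over the vehicle control mean in both replicates, plus primary screen hit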;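 also: peak minus minimum thallium fluorescence divided by baseline after K/Tl stimulus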
Kir21 spec – mouse Kir2.1 channel activation off-target, confirmation, selectivity assay for KCNQ2 potentiator project, cell-based, HEK293, FluxOR thallium flux; shares compounds with KCNQ2 enhance; HEK293 Kir2.1, FluxOR thallium flux fluorescence; activity over 3SD threshold, % at 10 µM; hit rate 2% among 1,200; AID 2345, 2010;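 active = fluorescence ratio rise of at least 3 SD above the vehicle-control mean, seen in both replicates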
KCNQ2 W236L MoA – potentiators of retigabine-insensitive KCNQ2 W236L, mechanism study for KCNQ2 potentiator project, cell-based, rat KCNQ2 W236L, CHO, automated patch clamp; hit rate 10% among 940; AID 2558, 2010; shares compounds with KCNQ2 enhance; automated patch clamp current; current increase over 3SD of negative controls (%), hits give high values, % at 25 µM;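 active = current increase at least 3 SD of the untreated controls above them in both duplicate recordings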
Large screens that a line does not name were inactive (follow-up assays come after a bar, where shown). Sampled rows, rich in hits. Any-hit rate of the full collection: about 1.6%.

Cc1cccc(CC(=O)NC2CCN(C)CC2)c1	none (no result: KCNQ2 enhance)
COc1ccccc1C(=O)Nc1ccc(N2CCCCC2)cc1	none (no result: KCNQ2 enhance)
Cc1ccc(CN2CCN(/N=C/c3sccc3C)CC2)c(C)c1	none (no result: KCNQ2 enhance)
CN(C(=O)c1ccccc1F)C(c1ccccc1)c1ccccc1	none (no result: KCNQ2 enhance) | Kir21 confirm 66% | HEK293 ctr inactive
O=C(CSc1nncn1-c1ccccc1)Nc1cc(F)ccc1F	none
O=C(CCC1CCCCC1)Nc1ccccc1O	none
COc1ccccc1CNCc1ccc(OC)c2ccccc12	none | Kir21 confirm 36.0% | HEK293 ctr inactive
Cc1ccnc(NC(=O)CCN2C(=O)c3ccccc3S2(=O)=O)n1	none
COc1ccc(CNC(=O)C(C#N)c2nc3ccccc3nc2N2CCCC2)cc1 (stereo not drawn)	none (no result: KCNQ2 enhance)
N/C(=N\OC(=O)Nc1ccccc1)c1cccc(C(F)(F)F)c1	KCNQ2 enhance 11 | Kir21 confirm inactive | HEK293 ctr inactive | CHO-K1 Tl ctr inactive | KCNQ1 pot spec 9.0 | KCNQ2 pot conf 23 | Kir21 spec inactive | KCNQ2 W236L MoA inactive
O=C(O)c1cc(-c2cccnc2)nc2ccc(Br)cc12	none
Cc1[nH]n(-c2ccccc2)c(=O)c1C(C[N+](=O)[O-])c1ccccc1Cl (stereo not drawn)	none (no result: KCNQ2 enhance)
O=C(CC1CCCC1)Nc1ccc2c(c1)CCC2	KCNQ2 enhance 26 | Kir21 confirm inactive | HEK293 ctr inactive | CHO-K1 Tl ctr inactive | KCNQ1 pot spec inactive | KCNQ2 pot conf 80 | Kir21 spec inactive | KCNQ2 W236L MoA inactive
CC(C)c1cc(CNC(=O)C2CCC(=O)N(Cc3ccccc3F)C2)on1 (stereo not drawn)	none
COc1cc(-c2nc(-c3ccccc3)c(-c3cccs3)[nH]2)cc(OC)c1OC	none (no result: KCNQ2 enhance)
CC(=O)N1CCN(C(=O)c2ccc(OC3CCN(CCc4ccccc4)CC3)cc2)CC1	none
Cc1ccc(OCCCCNC2CCCC(C)C2C)c(C)c1 (stereo not drawn)	none (no result: KCNQ2 enhance) | Kir21 confirm inactive | HEK293 ctr inactive
CN1CCN(c2cc(-c3ccccc3)nc3cc(-c4ccc(F)cc4)nn23)CC1	none (no result: KCNQ2 enhance)
Cc1ccc(-n2nc3c(=O)n(CCCC(=O)NCC(C)c4ccccc4)nc(C)c3c2C)cc1 (stereo not drawn)	none (no result: KCNQ2 enhance)
Nc1sc(-c2ccccc2)n[n+]1Cc1cccc2cccnc12	none (no result: KCNQ2 enhance) | Kir21 confirm inactive | HEK293 ctr inactive
S=c1[nH]nc(-c2ccco2)n1/N=C/C(Cl)=C/c1ccccc1	KCNQ2 enhance 7.2 | Kir21 confirm inactive | HEK293 ctr 129% | CHO-K1 Tl ctr inactive | KCNQ1 pot spec inactive | KCNQ2 pot conf inactive | Kir21 spec inactive | KCNQ2 W236L MoA inactive
CCN1CCN(c2cc(C(C)C)nc3c(-c4ccccc4)c(C)nn23)CC1	none (no result: KCNQ2 enhance) | Kir21 confirm 60% | HEK293 ctr inactive
CC(c1ccccc1)n1c(N2CCNCC2)nc2c1c(=O)[nH]c(=O)n2C (stereo not drawn)	none (no result: KCNQ2 enhance)
O=C(COc1c(Br)cc(Br)cc1Br)N/N=C/c1ccco1	KCNQ2 enhance 6.3 | Kir21 confirm inactive | HEK293 ctr inactive | CHO-K1 Tl ctr inactive | KCNQ1 pot spec inactive | KCNQ2 pot conf inactive | Kir21 spec inactive
